The values below are quoted from earlier work in PubChem BioAssay AID977611.

Hit rate of the full screen: of about 3,900 compounds, about 3,900 (100%) were called active. No cut-off is given here; in the data, nearly all actives have Kd up to about 4200 µM. The set was probably picked from earlier hits. The list shows a part of the results. Starred links: 1 amine or outer side, 2 acyl side, 3 side chain; linkers in the order of their positions; H or OH if unused. *1 amine or outer side, *2 acyl side, *3 side chain or, on linkers, in order; H or OH if unused. Where a SMILES comes first, the peptide text is derived from it. Non-standard residues stand in square brackets, D forms with d. Square brackets hold non-standard residues; d marks the D form. Residues, ends and D or L forms follow the SMILES beside them. Peptide text beside a SMILES is read from it. [ ]: non-standard residue; d: D form. * marks the point of attachment. X1 = O=C([C@H](Cc1ccc(O[P+](O)(O)O)cc1)N[*:1])[*:2]; Orn(CH(NH2)2) = NC(N)NCCC[C@H](N)C(=O)O; AMC = Cc1cc(=O)oc2cc(N*)ccc12

The series in a line: PubChem AID 977611. To be noted: PDB protein-ligand complexes, literature Kd.

Take `CSCC[C@H](NC(=O)[C@H](Cc1cnc[nH]1)NC(=O)[C@H](CCC(N)=O)NC(=O)[C@H](CCCNC(N)N)NC(=O)[C@H](CCC(=O)O)NC(=O)[C@H](Cc1ccccc1)NC(=O)[C@H](CCCCN)NC(=O)[C@H](C)NC(=O)[C@H](C)NC(=O)[C@H](C)NC(=O)[C@@H](NC(=O)[C@H](CCC(=O)O)NC(=O)[C@@H](N)CCCCN)[C@@H](C)O)C(=O)N[C@@H](CC(=O)O)C(=O)N[C@@H](CO)C(N)=O` (H-KETAAAKFE[Orn(CH(NH2)2)]QHMDS-NH2): the Kd – broadly, a measure of binding affinity in units of concentration – is 20 nM (active) (protein: Ribonuclease S(RNase S), PDB entry 1j7z); 300 nM (active) (protein: Ribonuclease S(RNase S), PDB entry 1j80); 80 nM (active) (protein: Ribonuclease S(RNase S), PDB entry 1j81).
Take `CC(C)C[C@H](N)C(=O)NCC(=O)N[C@@H](CCCCN)C(=O)N[C@@H](CCCNC(N)N)C(=O)N[C@@H](CCCCN)C(=O)N[C@@H](Cc1ccc(O)cc1)C(=O)O` (H-LGK[Orn(CH(NH2)2)]KY-OH): the dissociation constant Kd (protein: IMPORTIN SUBUNIT ALPHA-2, PDB entry 4ba3) is 2900 nM (active).
Turning to `CSCC[C@H](NC(=O)[C@H](CC(C)C)NC(=O)[C@H](CCCCN)NC(=O)[C@H](CCCCN)NC(=O)[C@H](Cc1cnc[nH]1)NC(=O)[C@H](CCCNC(N)N)NC(=O)[C@@H](N)CO)C(=O)N[C@@H](Cc1ccccc1)C(=O)N[C@@H](CCCCN)C(=O)O` (H-S[Orn(CH(NH2)2)]HKKLMFK-OH), where the note is “protein: phospho-CDK2/cyclin A, PDB entry 1h26”, the Kd was 2900 nM (active).
With `CC(=O)NCCCC[C@H](NC(=O)[C@H](CCCCN)NC(=O)[C@H](Cc1cnc[nH]1)NC(=O)[C@H](CCCNC(N)N)NC(C)=O)C(=O)Nc1ccc2c(C)cc(=O)oc2c1` (Ac-[Orn(CH(NH2)2)]HKK(Ac)-{AMC}), the Kd (protein: NAD-dependent protein deacetylase sirtuin-3, mitochondrial, PDB entry 4fz3) is 184000 nM (active).
For the molecule `CC(C)C[C@H](N)C(=O)NCC(=O)N[C@@H](CCCCN)C(=O)N[C@@H](CCCNC(N)N)C(=O)N[C@@H](CCCCN)C(=O)N[C@@H](CCCNC(N)N)C(=O)N[C@@H](Cc1cnc[nH]1)C(=O)O` (H-LGK[Orn(CH(NH2)2)]K[Orn(CH(NH2)2)]H-OH), where the note is “protein: IMPORTIN SUBUNIT ALPHA, PDB entry 2ynr”, the Kd is 1700 nM (active).
Turning to `CN(C)C1=NC(=O)c2ccccc2C1`, the Kd (protein: Caspase-6, PDB entry 4n7j) is 3400 nM (active).
Consider `NC1=NC(=O)c2ccccc2C1`, for which the Kd (protein: proCaspase-6, PDB entry 4n6g) was 3400 nM (active).
On to `CCCCCCCCCCCCCCCC(=O)OC[C@@H](CO[P+](O)(O)OC1[C@H](O)[C@H](O[P+](O)(O)O)C(O[P+](O)(O)O)[C@H](O[P+](O)(O)O)[C@H]1O)OC(=O)CCCCCCCCCCCCCCC` (stereo partly specified), for which the Kd (protein: Steroidogenic factor 1 SF-1, PDB entry 4qjr) was 80 nM (active).
Turning to `CCCCCCCCCCCCCCCC(=O)OC[C@@H](CO[P+](O)(O)O[C@@H]1[C@H](O)[C@H](O)[C@@H](O[P+](O)(O)O)[C@H](O[P+](O)(O)O)[C@H]1O)OC(=O)CCCCCCCCCCCCCCC`, the dissociation constant (Kd) (protein: Steroidogenic factor 1 SF-1, PDB entry 4qk4) was 250 nM (active).
On to H-ATPAWN-OH, for which the equilibrium dissociation constant (Kd) (protein: mRNA-capping enzyme subunit beta Pct1, PDB entry 4pn1) was 680 nM (active).
As to H-ANSNNPDWDF-OH, for the setting “protein: Humanized KR127 Fab, PDB entry 2eh8”, the Kd was 11 nM (active).
In the case of H-GASDGSGWSSENNPW-OH, under “protein: protein TolB, PDB entry 2ivz”, the Kd is 920 nM (active).
As for H-NDWLLPSY-OH, the Kd (protein: Microtubule-associated protein 1 light chain 3 (C32I, C119S, C122S mutation), PDB entry 4eoy) was 326 nM (active).
For H-DWDFLPP-NH2, the Kd (protein: Gamma-aminobutyric acid receptor-associated protein, PDB entry 3dow) was 11500 nM (active).
For the molecule `CC(C)C[C@H](NC(=O)[C@H](Cc1ccccc1)NC(=O)[C@@H]1CCCN1C(=O)[C@@H](NC(=O)[C@H](CC(C)C)NC(=O)[C@H](CO)NC(=O)[C@H](Cc1c[nH]cn1)NC(=O)[C@H](Cc1c[nH]c2ccccc12)NC(=O)[C@@H]1CCCN1C(=O)[C@H](Cc1ccccc1)NC(=O)[C@@H](N)C(C)C)C(C)C)C(=O)N[C@@H](C)C(=O)N1CCC[C@H]1C(=O)N[C@@H](CO)C(=O)N[C@@H](CCC(N)=O)C(=O)O` (H-VFPWHSLVPFLAPSQ-OH), the equilibrium dissociation constant (Kd) (protein: Ataxin-1, PDB entry 2m41) is 8000 nM (active).
In the case of `C=CCO[C@]1(C(=O)O)C[C@@H](O[C@]2(C(=O)O)C[C@@H](O)[C@@H](O)[C@@H]([C@H](O)CO[C@]3(C(=O)O)C[C@@H](O)[C@@H](O)[C@@H]([C@H](O)CO)O3)O2)[C@@H](O)[C@@H]([C@H](O)CO)O1`, the dissociation constant (Kd) (protein: antigen binding fragment of mAb S25-26, PDB entry 4m7j) was 781 nM (active).
For the molecule `CC(C)[C@H](NC(=O)[C@H](CCC(=O)O)NC(=O)[C@@H](NC(=O)[C@@H](N)CC(=O)O)[C@@H](C)O)C(=O)N[C@@H](Cc1ccc(O)cc1)C(=O)N[C@@H](CCC(=O)O)C(=O)N[C@@H](CO)C(=O)N1CCC[C@H]1C(=O)N[C@@H](Cc1ccc(O[P+](O)(O)O)cc1)C(=O)N[C@@H](C)C(=O)N[C@@H](CC(=O)O)C(=O)N1CCC[C@H]1C(=O)N[C@@H](CCC(=O)O)C(=O)O` (H-DTEVYESP[X1]ADPE-OH), the Kd (protein: Proto-oncogene vav, PDB entry 2mc1) was 71000 nM (active).
For the molecule `CC(=O)N[C@@H](CC(=O)O)C(=O)N[C@H](C(=O)N[C@@H](CCC(=O)O)C(=O)N[C@H](C(=O)N[C@@H](Cc1ccc(O[P+](O)(O)O)cc1)C(=O)N[C@@H](CCC(=O)O)C(=O)N[C@@H](CO)C(=O)N1CCC[C@H]1C(=O)N[C@@H](Cc1ccc(O[P+](O)(O)O)cc1)C(=O)N[C@@H](C)C(=O)N[C@@H](CC(=O)O)C(=O)N1CCC[C@H]1C(=O)N[C@@H](CCC(=O)O)C(N)=O)C(C)C)[C@@H](C)O` (Ac-DTEV[X1]ESP[X1]ADPE-NH2), the equilibrium dissociation constant (Kd) (protein: C-termainl SH2 domain from phospholipase C-gamma-1 comprising residues 663-759( PLC?), PDB entry 2fci) is 70 nM (active).
As for `O=C(Nc1ccc(-c2nn[nH]n2)cc1Cc1ccccc1)c1cccc(CC2CCCCC2)n1`, the dissociation constant (Kd) (protein: KSHV Protease, PDB entry 4p3h) was 1000 nM (active).
